Reference: PubChem BioAssay (NCATS)
Several values for one entry are separate records, joined by “and”; a condition that tells them apart may be missing. Identical values can stand only once. Records with an inconclusive call do not appear. Entries that show only a call come without a potency. Unmarked numbers belong to inactive results. Activity calls are given as the source filed them. Calls come from the whole dose curve; as a rule, active = well fitted cell-killing curve with a large enough effect; inconclusive = small, poorly fitted or top-dose-only effect, or effect the other way; inactive = no such curve, though single readings can be large or run the other way. Numbered stars: 1 amine (or outer) side, 2 acyl side, 3 side chain; on linkers, the order of the positions; unused ones are H or OH. Bridge positions count the residues as written; N and C are the ends. Square brackets hold non-standard residues; d marks the D form. Peptide text beside a SMILES is read from it. I, II: the chains in the order shown. Actinocin(9to1) = Cc1c2oc3c(C)ccc(C(=O)[*:1])c3nc-2c(C(=O)[*:2])c(N)c1=O; NMeV = CN[CH](C(=O)O)C(C)C; Sar = CNCC(=O)O

Experiment: Viability qHTS for spleen associated tyrosine kinase inhibitor (SYKi) naive MV4-11 cells (AID 1963823); note: nearly all actives have a fitted effect of over 40% in size
Conditions: MV4-11 AML viability, CellTiter-Glo luminescence, 72 h; series mostly up to 45 µM
Description: Department of Medicine, Hematology/Oncology
University Hospital Frankfurt, Germany.
Trials have shown promising clinical activity of the selective SYK inhibitor entospletinib in patients with high expressing HOXA9/MEIS1 acute leukemias. As the development of resistance mechanisms is a common problem in the use of targeted drugs, we performed a chemical library screen to identify drug sensitivities in SYK inhibitor resistant AML cells. […] Glucocorticoids are potent immunosuppressants which work in part by inhibiting the transcription of cytokine genes.
Described herein is a viability screen to look for activity in the SYK inhibitor naive cell line against four NCATS compound libraries (MIPE 5.0, NPC, NPACT, and Kinase) totaling 11372 compounds. Active hits were reacquired for confirmation and further secondary assay testing.
SEQUENCE No. (e.g., 1, 2, 3, etc.); […] (e.g., Cells, Incubation, Reagent, etc.); VALUE; DESCRIPTION.
1; Media; 2uL; white, solid-bottom Corning assay plate.
2; Compounds; 23nL; Echo acoustic dispenser.
3; Cell; 5uL; 500 cells per well.
4: Incubation; 72hr; 37 C, 5% CO2, 95% humidity.
5; Reagent; 3uL; CellTiter-Glo reagent (Promega).
6; Incubation; 10min; room temperature.
7; Detection; Luminescence; ViewLux plate reader (PerkinElmer).
NOTES (numbers refer to Sequence numbers above
1. Quantitative high-throughput screening (qHTS) of small molecule compounds was conducted on naive SYKi MV4-11 cell line.
2. Twenty-three nanoliter of small molecule compounds were added to each assay plates using the Echo acoustic dispenser (Beckman Coulter).
3. Cells were seeded into the assay plates at a final density of 500 cells in 5uL of media per well using the Multi-drop Combi dispenser.
4. Plates were covered with stainless steel gasketed lids and incubated for 72 hours at standard cell culture conditions.
5. Viability was assessed by adding 3uL of CellTiter-Glo detection reagent (Promega).
6. Plates were covered with gasket lids and incubated for 10 minutes at room temperature.
7. Luminescence was measured on a ViewLux plate reader (PerkinElmer).
Potency is the fitted concentration of half-maximal effect.

**Q.** For `CC(C)(C)C(O)/C=C/c1ccc2c(c1)OCO2` (stereo not given), which Potency is on record?
**A.** inactive

**Q.** For `CCOC(=O)[C@H](CCc1ccccc1)N[C@@H](C)C(=O)N1[C@H](C(=O)O)C[C@@H]2CCC[C@@H]21`, which Potency is on record?
**A.** inactive

**Q.** For `c1ccc(CC2=NCCN2)cc1`, which Potency is on record?
**A.** inactive

**Q.** For `CC1CCC2(C(=O)OC3OC(CO)C(O)C(O)C3O)CCC3(C)C(=CCC4C5(C)CCC(O)C(C)(CO)C5CCC43C)C2C1(C)O` (stereo not given), which Potency is on record?
**A.** inactive

**Q.** With `C=C1CCC2C(C)(C)CC(O)CC2(C)C1CCC(C)CC(=O)O` (stereo not given) as the compound, how does the Potency read?
**A.** inactive

**Q.** Which viability (% of control) does the source give for `CC(=O)OC1CC(C)(C(=O)O)CC2C3=CC(=O)C4C5(C)CCC(OC6OC(C(=O)O)C(O)C(O)C6OC6OC(C(=O)O)C(O)C(O)C6O)C(C)(C)C5CCC4(C)C3(C)CCC12C` (stereo not given) here?
**A.** 70.5% [at 9.25 µM]

**Q.** Which Potency does the source give for `CC1(C)CCCC2(C)C1C(OC(=O)/C=C/C=C/C=O)C=C1COC(=O)C12O` (stereo not given) here?
**A.** 5.02 µM (active)

**Q.** With `CCC(C)C(C(=O)O)N1Cc2c(OCC=C(C)C)c(C)c(OC)c(C(=O)O)c2C1=O` (stereo not given) as the compound, how does the Potency read?
**A.** inactive

**Q.** Which Potency does the source give for `O=C(O)CC1CC(c2ccccc2)=NO1` (stereo not given) here?
**A.** inactive

**Q.** For `COC(=O)C1=CO[C@@H](O[C@@H]2O[C@H](CO)[C@@H](O)[C@H](O)[C@H]2O)[C@@H]2[C@@H](C(=O)O)CC[C@H]12`, which Potency is on record?
**A.** inactive

**Q.** With `CCC1=C[C@@H]2CN(C1)Cc1c([nH]c3ccccc13)[C@@](C(=O)OC)(c1cc3c(cc1OC)N(C)[C@H]1[C@@](O)(C(=O)OC)[C@H](OC(C)=O)[C@]4(CC)C=CCN5CC[C@]31[C@@H]54)C2` as the compound, how does the Potency read?
**A.** 8.4 nM (active) and 91 nM (active)

**Q.** Which Potency does the source give for `C/C=C(\C)C(=O)OCC1OC(OC2OC(CO)C(O)C(O)C2O)C(O)C(O)C1O` (stereo not given) here?
**A.** inactive

**Q.** Which Potency does the source give for `CC(C)(N)c1ccc(-c2nc3ccccc3nc2-c2ccccc2)cc1` here?
**A.** 9.2 µM (active)

**Q.** For `C=C[C@H]1[C@H](O[C@@H]2O[C@H](CO)[C@@H](O)[C@H](O)[C@H]2O)OC=C(C(=O)OC)[C@H]1C[C@@H]1N[C@H](C(=O)O)Cc2c1[nH]c1ccccc21`, which Potency is on record?
**A.** inactive

**Q.** For `COc1c2cc(c(O)c1OC)-c1cc(ccc1O)CCC(O)CCCC2` (stereo not given), which Potency is on record?
**A.** 12.8 µM (active)

**Q.** With `CCN(CC)CC(=O)OCC(=O)[C@@]1(O)CC[C@H]2[C@@H]3CCC4=CC(=O)CC[C@]4(C)[C@H]3[C@@H](O)C[C@@]21C` as the compound, how does the Potency read?
**A.** inactive

**Q.** With `CC(C)C(NC(=O)c1ccc(O)cc1)C(=O)N1CCCC1C(=O)Nc1c(O)cccc1C(=O)O` (stereo not given) as the compound, how does the Potency read?
**A.** inactive

**Q.** With `O=C(O)c1ccc(O)c2ncc(N3CCCN(CCc4cccc5ccccc45)CC3)cc12` as the compound, how does the Potency read?
**A.** 18.4 µM (active)

**Q.** For `Cn1nc(-c2ccc(C(F)(F)F)cc2)nc2c(=O)n(C)c(=O)nc1-2`, which Potency is on record?
**A.** 3.66 µM (active)

**Q.** With `CC1C(OC(=O)c2ccccc2)C(O)C2C(C(=O)O)=COC(OC3OC(CO)C(O)C(O)C3O)C12` (stereo not given) as the compound, how does the Potency read?
**A.** inactive

**Q.** For `Cc1ccc(Nc2ncc3c(n2)N(C)C(=O)N(c2cc(NC(=O)c4cccc(C(F)(F)F)c4)ccc2C)C3)cn1`, which Potency is on record?
**A.** 0.0148 µM (active)

**Q.** With `CC1CCC2C(C)(C)C(O)CCC2(C)C12Cc1c(O)cc3c(c1O2)CN(C(CCCN=C(N)N)C(=O)O)C3=O` (stereo not given) as the compound, how does the Potency read?
**A.** 3.17 µM (active)

**Q.** For `CC1(O)CC(O)C2C(C(=O)O)=COC(OC3OC(CO)C(O)C(O)C3OC(=O)/C=C/c3ccc(O)cc3)C21` (stereo not given), which Potency is on record?
**A.** inactive

**Q.** Which Potency does the source give for `Cc1c2oc3c(C)ccc(C(=O)NC4C(=O)NC(C(C)C)C(=O)N5CCCC5C(=O)N(C)CC(=O)N(C)C(C(C)C)C(=O)OC4C)c3nc-2c(C(=O)NC2C(=O)NC(C(C)C)C(=O)N3CCCC3C(=O)N(C)CC(=O)N(C)C(C(C)C)C(=O)OC2C)c(N)c1=O` (stereo not given) (I: TVP[Sar][NMeV] / II: TVP[Sar][NMeV]; ester I:1-I:C, II:1-II:C; linker I:N-II:N via Actinocin(9to1); configuration not given here) here?
**A.** 0.0014 µM (active)

**Q.** With `CC1(C)CC[C@]2(C(=O)O[C@@H]3O[C@H](CO)[C@@H](O)[C@H](O)[C@H]3O)CC[C@]3(C)C(=CCC4[C@@]5(C)CC[C@H](O[C@@H]6O[C@H](C(=O)O)[C@@H](O[C@@H]7O[C@H](CO)[C@@H](O)[C@H](O)[C@H]7O)[C@H](O)[C@H]6O[C@@H]6O[C@H](CO)[C@@H](O)[C@H](O)[C@H]6O)C(C)(C)C5CC[C@]43C)C2C1` (stereo not given in full) as the compound, how does the viability (% of control) read?
**A.** 93% [at 9.25 µM]

**Q.** Which Potency does the source give for `CC(C)CCCC(C)N` (stereo not given) here?
**A.** inactive

**Q.** For `CNC(=O)c1ccccc1Nc1nc(Nc2ccc(N3CCOCC3)cc2OC)ncc1Cl`, which Potency is on record?
**A.** 184 nM (active) and 132 nM (active)

**Q.** For `CCCCCOc1ccc(-c2cc(-c3ccc(C(=O)N[C@H]4C[C@@H](O)[C@@H](O)NC(=O)C5[C@@H](O)[C@@H](C)CN5C(=O)C([C@H](O)CC(N)=O)NC(=O)C([C@H](O)[C@@H](O)c5ccc(O)c(OS(=O)(=O)O)c5)NC(=O)C5C[C@@H](O)CN5C(=O)C([C@@H](C)O)NC4=O)cc3)no2)cc1` (stereo not given in full), which Potency is on record?
**A.** inactive

**Q.** With `COC(=O)C12C(=O)C(C)=C(O)C1(C)C(C)=CC1C34CCC(OC3=O)C(C)(C)C4CCC12C` (stereo not given) as the compound, how does the Potency read?
**A.** inactive

**Q.** With `CC1=CCC2C(C)(CO)CCCC2(CO)C1CO` (stereo not given) as the compound, how does the Potency read?
**A.** inactive

**Q.** With `O=C(O)c1cc(=O)[nH]c(=O)[nH]1` as the compound, how does the Potency read?
**A.** inactive

**Q.** With `Nc1ccc(C(=O)Nc2cccc(-c3nc(N4CCOCC4)c4oc5ncccc5c4n3)c2)cn1` as the compound, how does the Potency read?
**A.** 10.3 µM (active)

**Q.** For `COC(=O)C1=CO[C@@H](O[C@@H]2O[C@H](COC(=O)/C=C/c3cc(OC)c(O)c(OC)c3)[C@@H](O)[C@H](O)[C@H]2O)[C@@H]2C(CO)=CC[C@H]12`, which Potency is on record?
**A.** inactive

**Q.** Which Potency does the source give for `NCC1CCC(C(=O)O)CC1` (stereo not given) here?
**A.** inactive

**Q.** For `O=C(c1ccccc1)c1c(O)cc(O)cc1O[C@@H]1O[C@H](CO)[C@@H](O)[C@H](O)[C@H]1O`, which Potency is on record?
**A.** inactive

**Q.** With `CC(=O)O[C@H]1[C@H](Oc2ccccc2COC(=O)C2(O)C=CCCC2=O)O[C@H](CO)[C@@H](O)[C@@H]1O` (stereo not given in full) as the compound, how does the Potency read?
**A.** inactive

**Q.** Which Potency does the source give for `Cc1ccc2nc(NC(=O)CSc3nc4c(c(=O)n3-c3ccccc3)SCC4)sc2c1` here?
**A.** inactive

**Q.** Which Potency does the source give for `CC1(C)CC[C@]2(C(=O)O[C@@H]3O[C@H](CO)[C@@H](O)[C@H](O)[C@H]3O)CC[C@]3(C)C(=CCC4[C@@]5(C)C[C@@H](O)[C@H](O)[C@@](C)(CO)C5[C@H](O)C[C@]43C)C2[C@@H]1O` (stereo not given in full) here?
**A.** inactive

**Q.** For `CN(CC(=O)N(Cc1ccc(C2CCCCC2)cc1)c1ccc(C(=O)O)c(O)c1)S(=O)(=O)c1c(F)c(F)c(F)c(F)c1F`, which Potency is on record?
**A.** 4.17 µM (active)

**Q.** For `COc1cc2c3cc1Oc1cc(ccc1O)C[C@@H]1c4c(cc(OC)c(O)c4Oc4ccc(cc4)C[C@@H]3N(C)CC2)CC[N+]1(C)C`, which Potency is on record?
**A.** inactive
